Measured values published in PubChem BioAssay (NCATS).
Inconclusive results are not listed. Activity calls are given as the source filed them. Calls follow the shape of the dose curve; as a rule, active = well fitted cell-killing curve with a large enough effect; inconclusive = small, poorly fitted or top-dose-only effect; inactive = no such curve, though single readings can be large or run the other way. Where a SMILES comes first, the peptide text is derived from it. [ ]: non-standard residue; d: D form. pGlu = O=C1CC[C@@H](C(=O)O)N1

Test: qHTS of pediatric cancer cell lines to identify multiple opportunities for drug repurposing: Primary screen for A673 cells (AID 1347092); also: nearly all actives have a fitted effect of over 45% in size
Settings: A673 Ewing sarcoma viability, CellTiter-Glo ATP luminescence, 48 h; series mostly up to 46 µM; activity change, negative = cytotoxic: at the top concentration
In short: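 Luminescence from CellTiter-Glo, taken after 15 min at room temperature, served as the proxy for metabolically active cells following 48 h treatment. Both potency and efficacy were taken from curves fitted to the titration data.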
% is scaled to controls: 0 for no effect and ±100 for the full control effect.

| SMILES | activity change, negative = cytotoxic |
| --- | --- |
| Cc1ccc(C(C)OC(=O)C2(C)CCC(C(=O)O)C2(C)C)cc1 (stereo not given) | 0.167% (inactive) |
| Cc1cc(O)c2c(O)c3c(O)cccc3cc2c1 | 3.78% (inactive) |
| O=C(CCCl)NCc1ccccc1 | 8.65% (inactive) |
| CCCCCCn1c(=O)c2c(ncn2C)n(C)c1=O | 1.36% (inactive) |
| O=c1[nH]c2ccccc2c(=O)n1CCCl | 10.5% (inactive) |
| CCc1cccc2c(CCO)c[nH]c12 | 2.82% (inactive) |
| C#CC(C)(CC)OC(=O)c1ccccc1C(=O)O (stereo not given) | 18.3% (inactive) |
| C[N+]1(CC2COC(c3ccccc3)(c3ccccc3)O2)CCCCC1 (stereo not given) | -12.5% [at 16.1 µM] (inactive) |
| [O-][n+]1cccc(/C(Cl)=N/OC[C@@H](O)CN2CCCCC2)c1 | -1.48% (inactive) |
| C[C@H]1C[C@H]2[C@@H]3CCC4=CC(=O)C=C[C@]4(C)[C@H]3C(=O)C[C@]2(C)[C@@]1(O)C(=O)CO | -5.44% (inactive) |
| CCNC(=O)[C@@H]1CCCN1C(=O)[C@H](CCCN=C(N)N)NC(=O)[C@H](CC(C)C)NC(=O)CNC(=O)[C@H](Cc1ccc(O)cc1)NC(=O)[C@H](CO)NC(=O)[C@H](Cc1c[nH]c2ccccc12)NC(=O)[C@H](Cc1cnc[nH]1)NC(=O)[C@@H]1CCC(=O)N1 ([pGlu]HWSYGLRP-NHEt) | 4.03% (inactive) |
| CC(=O)N[C@@H](CO)C(=O)N[C@@H](CC(=O)O)C(=O)N[C@@H](CCCCN)C(=O)N1CCC[C@H]1C(=O)O (Ac-SDKP-OH) | 10.1% (inactive) |
| Cc1cc(CCCOc2c(C)cc(-c3noc(C(F)(F)F)n3)cc2C)on1 | 1.74% (inactive) |
| Nc1ccc(C(=O)N2CC3CC(CN(Cc4ccccc4)C3)C2)cc1 | 4.93% (inactive) |
| Cc1ccc(/C=N/n2c(-c3ccccc3)csc2=S)cc1 | -13.1% (inactive) |
